Pf growth 96h = P. falciparum growth inhibition at 96 hours. Potency, µM (series often up to 28.7 µM), for the others: at the top dose activity change, negative = inhibition, most hits filed as inhibitors. AID 504834. 320,000 tested, 6.9% active. P. falciparum luciferase reporter growth, 96 h; also: potency is read from the fitted curve at half-maximal effect
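P. falciparum expressing integrated firefly luciferase grown in erythrocytes (2% hematocrit, 0.05% parasitemia final) with compounds for 96 hours at 37 C, 5% CO2. Growth inhibition read as loss of luminescence after adding luciferase detection reagent.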
HCV inh = blocks hepatitis C virus; 340,000 tested, 3.4% active; Huh7.5.1 HCVcc-Cre infection, luciferase reporter, 44 h; Potency, µM (doses to about 41.8 µM), without a hit: at the highest dose activity change, negative = inhibition, actives largely listed as inhibitors; also: potency is read from the fitted curve at half-maximal effect
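Infectious HCVcc-Cre (~0.5 moi) was added to cells just after compound, with cells seeded 4 h earlier at 1,000 per well. Luciferase activity after 44 h culture reported infection; substrate was incubated 15 min at room temperature before reading.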
Pf growth 48h = P. falciparum growth inhibition at 48 hours (one generation); P. falciparum luciferase growth in erythrocytes, 48 h; Potency, µM (doses to about 28.7 µM), inactives show at the top dose activity change, negative = inhibition, hits mostly inhibitors; 310,000 tested, 5.9% active; also: potency is read from the fitted curve at half-maximal effect
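First compound was added to culture medium, then infected red cells at 0.1% parasitemia and 2% hematocrit (final). After incubation at 37 C under 5% CO2, luciferase detection reagent was dispensed and light output recorded.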
HCMV inh = human cytomegalovirus inhibition. HFF cells, HCMV-luciferase reporter, 72 h; hits give low values. activity change, negative = inhibition, % at 57.5 µM. 410,000 tested, 4.5% active. AID 1259415; in the data active = activity change below about -60%; inconclusive = no clear call, values can overlap the other calls; inactive = above about -39%
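Human foreskin fibroblasts infected with luciferase-reporter HCMV at MOI 1 PFU/cell, compounds at two doses. Luciferase measured 72 h post infection; normalized to buffer-only basal and Salinomycin (10uM) controls.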
Numbers without * were called inactive; [ ] = remark or other dose. The list is not random: actives were taken first. Their share in the collection is about 13%. Unless noted, calls follow the shape of the dose curve; as a rule, active = well fitted inhibition curve with a large enough effect; inconclusive = small, poorly fitted or top-dose-only effect, or another doubt; inactive = no such curve, though single readings can be large or run the other way. % is scaled to controls: 0 for no effect and ±100 for the full control effect.

Results for COc1ccc(C)cc1NC(=O)CN1CCN(S(=O)(=O)c2ccc(Cl)cc2)CC1 ?
Pf growth 96h: inconclusive; HCV inh: inconclusive; Pf growth 48h: 12µM*; HCMV inh: inconclusive

How did O=S1(=O)N(Cc2ccccc2)CCCN1Cc1ccc(F)cc1Cl do in these assays?
HCMV inh: active

What do the screens show for `COc1ccc2c(c1)CCc1c(C(=O)Nc3c(C)nn(Cc4c(Cl)cccc4Cl)c3C)noc1-2`?
HCMV inh: -92*

What do the screens show for `Cc1cc(Cl)ccc1NC(=O)C1CCN(S(=O)(=O)c2ccc3[nH]c(=O)ccc3c2)CC1`?
HCMV inh: 2

What do the screens show for `CN1CC=C(c2c[nH]c3ccccc23)CC1`?
Pf growth 96h: 24%; HCV inh: 6.3µM*; Pf growth 48h: 2.6µM*; HCMV inh: 9

What do the screens show for `CCOc1ccccc1Cn1c(=O)sc2ccccc21`?
Pf growth 96h: inconclusive; HCV inh: 10%; Pf growth 48h: 4%; HCMV inh: -66*

What do the screens show for `O=C1NC[C@H](CCCCN2CCN(Cc3ccccc3)C(=O)C2=O)N(CCc2ccccc2)C1=O`?
HCMV inh: -35

How did CC(C)NC(=O)CSc1nc(-c2cccs2)cc(-c2ccccc2)c1C#N do in these assays?
Pf growth 96h: -4%; HCV inh: inconclusive; Pf growth 48h: 12%; HCMV inh: -4

Results for Cc1ccc(N2CC(NC(=O)c3ccco3)CC2=O)cc1C (stereo unspecified) ?
HCMV inh: -18

What do the screens show for `OC(c1ccccc1)(c1ccc(F)cc1)C(c1ccccc1)N1CCOCC1` (stereo unspecified)?
Pf growth 96h: 6.6µM*; HCV inh: inconclusive; Pf growth 48h: 38%

Results for COc1ccc(NC(=O)CN2CCN(CC(=O)Nc3ccccc3OC)CC2)c(OC)c1 ?
Pf growth 96h: 32%; HCV inh: -19%; Pf growth 48h: -5%; HCMV inh: 15

How did CC(NC(=O)CCCOc1ccc(Cl)cc1)c1ccccc1 (stereo unspecified) do in these assays?
Pf growth 96h: 2%; HCV inh: -2%; Pf growth 48h: -21%; HCMV inh: -24

What do the screens show for `CC(=O)C1=C(C)NC(SCc2cccc([N+](=O)[O-])c2)=C(C#N)C1c1ccco1` (stereo unspecified)?
Pf growth 96h: -3%; HCV inh: 3%; Pf growth 48h: 5%; HCMV inh: 1

Results for CN(C)CCCN(C(=O)c1ccc(S(=O)(=O)N2CCCCCC2)cc1)c1nc2cc3c(cc2s1)OCO3 ?
HCMV inh: 9

What do the screens show for `COc1ccc(CNC(=O)c2ccc(NC(=O)N3CCSc4ccccc43)cc2)cc1`?
HCMV inh: 17

What do the screens show for `CCCCC[C@]12Cc3cc(OC)c(OC)cc3C(O1)c1c(cc(C)n(-c3ccccc3)c1=O)O2`?
Pf growth 96h: 36%[5.75 µM]; Pf growth 48h: inconclusive

How did O=C(CCCCCn1c(=S)[nH]c2cc3c(cc2c1=O)OCO3)N1CCN(C(=O)c2ccco2)CC1 do in these assays?
Pf growth 96h: inconclusive; HCV inh: inconclusive; Pf growth 48h: inconclusive; HCMV inh: -10

What do the screens show for `Cc1cc(F)ccc1NC(=O)CCS(=O)(=O)c1ccc2c(c1)NC(=O)CO2`?
HCMV inh: -6

Results for O=C(CSc1nc2c(sc3ccccc32)c(=O)n1Cc1ccco1)NCC1CCCO1 (stereo unspecified) ?
Pf growth 96h: 9.3µM*; HCV inh: -3%; Pf growth 48h: 8.3µM*; HCMV inh: -11

How did Cc1sc2ncnc(Sc3ccccc3C(=O)Nc3ccccc3Cl)c2c1C do in these assays?
Pf growth 96h: inconclusive; HCV inh: -16%; Pf growth 48h: 12µM*; HCMV inh: -37

Results for CCOc1ccc(NS(=O)(=O)c2ccc3c(c2)N(C(C)=O)CCS3)cc1 ?
Pf growth 96h: -23%; HCV inh: inconclusive; Pf growth 48h: inconclusive; HCMV inh: -65*

How did COc1ccccc1NC(=O)c1nnn(-c2ccc(F)cc2)c1C do in these assays?
HCMV inh: 8

Results for O=C(Nc1ccccc1Cl)N1CCC2(CC1)Oc1ccccc1C(=O)N2Cc1ccc(F)cc1 ?
HCMV inh: -21

Results for O=C(O)c1ccccc1SC1CC(=O)N(c2ccccc2)C1=O (stereo unspecified) ?
Pf growth 96h: 2.1µM*; HCV inh: 12%; Pf growth 48h: -4%; HCMV inh: -10

What do the screens show for `COc1ccc(Cl)cc1NC(=O)CN1CCN(S(=O)(=O)c2ccc(F)cc2)CC1`?
Pf growth 96h: -9%; HCV inh: -13%; Pf growth 48h: 3.7µM*; HCMV inh: -27

Results for NC(=O)c1nsc(C(=O)N(c2ccccc2)C(C(=O)NC2CCCCC2)c2ccc(O)cc2)c1N (stereo unspecified) ?
Pf growth 96h: 10µM*; HCV inh: inconclusive; Pf growth 48h: inconclusive; HCMV inh: -40

Results for COc1ccccc1N(C(=O)c1snc(C(N)=O)c1N)C(C(=O)NC1CCCC1)c1ccc(N(C)C)cc1 (stereo unspecified) ?
Pf growth 96h: 5%; HCV inh: -18%; Pf growth 48h: 13µM*; HCMV inh: 4

What do the screens show for `COc1cc(-c2noc(-c3cc(C(C)C)[nH]n3)n2)cc(OC)c1OC`?
HCMV inh: -16

Results for N/C(=N\O)c1cn(Cc2ccccc2Cl)c2ccccc12 ?
Pf growth 96h: -8%; HCV inh: -19%; HCMV inh: -71*

What do the screens show for `CCOCCCNC(=O)C1CC(=O)N(C2CCCC2)C1` (stereo unspecified)?
Pf growth 96h: 12µM*; HCV inh: 15%; Pf growth 48h: 14%; HCMV inh: -7

Results for CCCN1C(=O)C2(c3ccccc31)c1c(oc3cc(C)c(C)cc3c1=O)C(=O)N2CCCOC (stereo unspecified) ?
HCMV inh: 73

What do the screens show for `CC(C)(C)NC[C@@H](O)COc1ccccc1C1CCCC1`?
Pf growth 96h: 2.3µM*; Pf growth 48h: 2.9µM*

How did COc1cc(/C=N/NC(=O)CN2CCCCC2)ccc1OCc1ccc(Br)cc1 do in these assays?
Pf growth 96h: -4%; HCV inh: 10µM*; Pf growth 48h: 3%; HCMV inh: -14

What do the screens show for `CCOc1ccc(-n2c(-c3ccccc3)c(C)n3c4c(=O)n(C)c(=O)n(C)c4nc23)cc1`?
HCMV inh: -28

How did C=CCN1CCN(C(=O)c2ccc(-c3ccccc3)cc2)CC1 do in these assays?
Pf growth 96h: 1.3µM*; HCV inh: 5%; Pf growth 48h: 12%; HCMV inh: 36

What do the screens show for `CCC(C)n1cnc2c(c1=O)c1nc3ccccc3nc1n2Cc1ccc2c(c1)OCO2` (stereo unspecified)?
Pf growth 96h: inconclusive; Pf growth 48h: 3.7µM*

What do the screens show for `Cc1[nH]c2ccccc2c1C1(O)C(=O)N(Cc2ccccc2)c2ccc(Cl)cc21` (stereo unspecified)?
HCMV inh: -10

Screening results as filed in PubChem.
